Structures can show the parent of a compound that is named as a salt.

The subject of the first test is WPMY1-GM130-SQSTM1. The test can be described thus: phenotypically active (imaging signature differs from DMSO and reproducible) at any of 0.3-9 uM (binary (1 = active, 0 = inactive)); higher = active. Conditions: treatment time: 24 h. Summed up: (§1)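 The reporter lines, fifteen in total and built by gene editing in A549, HepG2 and WPMY1 cells, used BFP for segmentation alongside GFP and RFP/FusionRed markers. Each was treated at 0.3, 1, 3 or 9 µM for 24 h in four wells and then imaged live, with live-cell features normalised to solvent control wells. Deviation meant ≥3 of 4 wells beyond the 95th percentile of control Euclidean distances; reproducibility meant a median replicate Pearson correlation above the 95th percentile of non-replicates. Only conditions meeting both were scored as phenotypically active.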
As for `CN1C(=O)CC(C)(c2ccccc2)C1=O` (stereo not drawn) [methsuximide], the phenotypically active is 0 (inactive).
On to `O=C(NCCO)c1cc(C(=O)NCCO)cc(C(=O)NCCO)c1`, for which the phenotypically active is 0 (inactive).
Consider `CO[C@H]1C=CO[C@@]2(C)Oc3c(C)c(O)c4c(O)c(c5c(nc6cc(C)ccn65)c4c3C2=O)NC(=O)C(C)=CC=C[C@H](C)[C@H](O)[C@@H](C)[C@@H](O)[C@@H](C)[C@H](OC(C)=O)[C@@H]1C` [Rifaximin], for which the phenotypically active was 0 (inactive).
As to `N#Cc1ccc(C(c2ccc(C#N)cc2)n2cncn2)cc1` [Letrozole], the phenotypically active is 0 (inactive).
Consider `NC(=O)c1cccc(-c2cccc(OC(=O)NC3CCCCC3)c2)c1`, for which the phenotypically active is 0 (inactive).
On the same count and under the same terms, the value for `O=C(Nc1cccnc1)c1cc(-c2ccnc(F)c2)ccc1OCc1ccccc1` was 0 (inactive).
Consider `O=C(O)CCCC[C@@H]1SC[C@@H]2NC(=O)N[C@@H]21` [Biotin], for which the phenotypically active was 0 (inactive).
Consider `NS(=O)(=O)c1cc2c(cc1Cl)NC(C(Cl)Cl)NS2(=O)=O` (stereo not drawn) [trichlormethiazide], for which the phenotypically active is 0 (inactive).
Still for that read-out and setting: the value for `CCn1c(=O)c2cc(C(N)=O)c(N)nc2n(C2CC2)c1=O` was 0 (inactive); that for `CCCSc1nc2c(c(=O)n1-c1ccccc1)SCC2` was 0 (inactive).
The same measure, in the same setting: the value for `COc1cc(C#N)ccc1S(=O)(=O)Nc1ccc2c(c1)cc(C)c(=O)n2C` was 0 (inactive).
Still for that read-out and setting: as for `CC(C)(C)NC[C@H](O)COc1nsnc1N1CCOCC1` [timolol], the figure is 0 (inactive); as for `CC[N+](CC)(CC)CCC(O)(c1ccccc1)C1CCCCC1` (stereo not drawn) [tridihexethyl], 0 (inactive).
In the case of `COC(=O)C1=CO[C@@H](O[C@@H]2O[C@H](CO)[C@@H](O)[C@H](O)[C@H]2O)[C@H]2[C@@H]1C(=O)C[C@@H]2C` [Verbenaline], the phenotypically active was 0 (inactive).
Turning to `Nc1ncnc2c1ncn2[C@H]1O[C@@H](C(=O)N2CCN(CC(=O)Nc3cccc4c3CNC4=O)CC2)[C@H](O)[C@@H]1O`, the phenotypically active is 0 (inactive).
On the same count and under the same terms, the value for `COc1ccc2cc(CCC(C)=O)ccc2c1` [nabumetone] was 0 (inactive); that for `CC(C)c1ccc2oc3nc(N)c(C(=O)O)cc3c(=O)c2c1` [Amlexanox] was 0 (inactive).
For the compound `O=C(/C=C/N1C[C@H]2C[C@@H]1CN2c1ccccn1)c1ccccc1O`, the phenotypically active was 0 (inactive).
The same measure, in the same setting: the value for `C#CCN(C)Cc1ccccc1` [pargyline] was 0 (inactive).
On the same count and under the same terms, the value for `Cc1nc2c(O)cccc2c(=O)[nH]1` was 0 (inactive).
The same measure, in the same setting: the value for `CC(C)Cn1c(=O)n(C)c(=O)c2[nH]cnc21` was 0 (inactive); that for `COc1ccccc1OCC(O)CN1CCN(CC(=O)Nc2c(C)cccc2C)CC1` (stereo not drawn) [ranolazine] was 0 (inactive); that for `COC(=O)c1c(C)cc(OC(=O)c2c(C)cc(O)c(C=O)c2O)c(C)c1O` [Atranorin] was 0 (inactive).
For `CC(C)NCCCC1(C(N)=O)c2ccccc2-c2ccccc21` [indecainide], the phenotypically active is 0 (inactive).
Same read-out and setting: the value for `O=C1c2ccccc2C(Cc2ccncc2)(Cc2ccncc2)c2ccccc21` was 0 (inactive).
On the same count and under the same terms, as for `CC1=NN(c2ccc(C(=O)O)cc2)C(=O)/C1=C\c1ccc(-c2cc(C)c(C)cc2[N+](=O)[O-])o1`, the figure is 0 (inactive).
In the case of `CCCC(=O)Nc1ncnc2c1ncn2[C@@H]1O[C@@H]2COP(=O)(O)O[C@H]2[C@H]1OC(=O)CCC` [Dibutyryl-cAMP, sodium salt], the phenotypically active is 0 (inactive).
In the case of `CCO[C@@H](Cc1ccc(OCCc2ccc(OS(C)(=O)=O)cc2)cc1)C(=O)O` [Tesaglitazar], the phenotypically active is 0 (inactive).
For `O=c1[nH]cnc2ccccc12`, the phenotypically active was 0 (inactive).
The same measure, in the same setting: as for `S=P(N1CC1)(N1CC1)N1CC1` [thiotepa], the figure is 0 (inactive); as for `C[C@](N)(Cc1ccc(O)c(O)c1)C(=O)O` [methyldopa], 0 (inactive).
On the same count and under the same terms, the value for `CC1CCC(C(C)C)C(O)C1` [L-menthol] was 0 (inactive); that for `CCCCC1=NC2(CCCC2)C(=O)N1Cc1ccc(-c2ccccc2-c2nnn[nH]2)cc1` [irbesartan] was 0 (inactive); that for `CC(=O)Oc1ccccc1C(=O)O` [aspirin] was 0 (inactive).
`CC(C(=O)O)c1ccc(C(=O)c2cccs2)cc1` (stereo not drawn) [suprofen]: the phenotypically active was 0 (inactive).
The same measure, in the same setting: the value for `FC(F)OC(F)C(F)(F)F` (stereo not drawn) [desflurane] was 0 (inactive).
In the case of `CC(C)NCC(O)c1ccc(NS(C)(=O)=O)cc1` (stereo not drawn) [sotalol], the phenotypically active is 0 (inactive).
In the case of `COc1ccc(C(C)=O)c(O)c1` [2'-Hydroxy-4'-Methoxyacetophenone], the phenotypically active is 0 (inactive).
As to `CC(=O)[C@H]1CC[C@H]2[C@@H]3CCC4=CC(=O)CC[C@]4(C)[C@H]3CC[C@]12C` [progesterone], the phenotypically active was 0 (inactive).

The test system of another test is WPMY1-TP53BP1-CLTA. Described as above. Conditions: treatment time: 24 h. The gist of the method: as §1
For the compound `CN1C(=O)CC(C)(c2ccccc2)C1=O` (stereo not drawn) [methsuximide], the phenotypically active was 0 (inactive).
As for `O=C(NCCO)c1cc(C(=O)NCCO)cc(C(=O)NCCO)c1`, the phenotypically active is 0 (inactive).
The same measure, in the same setting: the value for `CO[C@H]1C=CO[C@@]2(C)Oc3c(C)c(O)c4c(O)c(c5c(nc6cc(C)ccn65)c4c3C2=O)NC(=O)C(C)=CC=C[C@H](C)[C@H](O)[C@@H](C)[C@@H](O)[C@@H](C)[C@H](OC(C)=O)[C@@H]1C` [Rifaximin] was 0 (inactive); that for `N#Cc1ccc(C(c2ccc(C#N)cc2)n2cncn2)cc1` [Letrozole] was 0 (inactive).
`NC(=O)c1cccc(-c2cccc(OC(=O)NC3CCCCC3)c2)c1`: the phenotypically active was 0 (inactive).
Regarding `O=C(Nc1cccnc1)c1cc(-c2ccnc(F)c2)ccc1OCc1ccccc1`, the phenotypically active is 0 (inactive).
In the case of `O=C(O)CCCC[C@@H]1SC[C@@H]2NC(=O)N[C@@H]21` [Biotin], the phenotypically active is 0 (inactive).
The same measure, in the same setting: as for `NS(=O)(=O)c1cc2c(cc1Cl)NC(C(Cl)Cl)NS2(=O)=O` (stereo not drawn) [trichlormethiazide], the figure is 0 (inactive); as for `CCn1c(=O)c2cc(C(N)=O)c(N)nc2n(C2CC2)c1=O`, 0 (inactive); as for `CCCSc1nc2c(c(=O)n1-c1ccccc1)SCC2`, 0 (inactive).
On the same count and under the same terms, as for `COc1cc(C#N)ccc1S(=O)(=O)Nc1ccc2c(c1)cc(C)c(=O)n2C`, the figure is 0 (inactive); as for `CC(C)(C)NC[C@H](O)COc1nsnc1N1CCOCC1` [timolol], 0 (inactive); as for `CC[N+](CC)(CC)CCC(O)(c1ccccc1)C1CCCCC1` (stereo not drawn) [tridihexethyl], 0 (inactive).
On the same count and under the same terms, the value for `COC(=O)C1=CO[C@@H](O[C@@H]2O[C@H](CO)[C@@H](O)[C@H](O)[C@H]2O)[C@H]2[C@@H]1C(=O)C[C@@H]2C` [Verbenaline] was 0 (inactive); that for `Nc1ncnc2c1ncn2[C@H]1O[C@@H](C(=O)N2CCN(CC(=O)Nc3cccc4c3CNC4=O)CC2)[C@H](O)[C@@H]1O` was 0 (inactive).
`COc1ccc2cc(CCC(C)=O)ccc2c1` [nabumetone]: the phenotypically active was 0 (inactive).
Turning to `CC(C)c1ccc2oc3nc(N)c(C(=O)O)cc3c(=O)c2c1` [Amlexanox], the phenotypically active was 0 (inactive).
The same measure, in the same setting: the value for `O=C(/C=C/N1C[C@H]2C[C@@H]1CN2c1ccccn1)c1ccccc1O` was 0 (inactive).
With `C#CCN(C)Cc1ccccc1` [pargyline], the phenotypically active is 0 (inactive).
As for `Cc1nc2c(O)cccc2c(=O)[nH]1`, the phenotypically active is 0 (inactive).
`CC(C)Cn1c(=O)n(C)c(=O)c2[nH]cnc21`: the phenotypically active was 0 (inactive).
The same measure, in the same setting: the value for `COc1ccccc1OCC(O)CN1CCN(CC(=O)Nc2c(C)cccc2C)CC1` (stereo not drawn) [ranolazine] was 0 (inactive); that for `COC(=O)c1c(C)cc(OC(=O)c2c(C)cc(O)c(C=O)c2O)c(C)c1O` [Atranorin] was 0 (inactive); that for `CC(C)NCCCC1(C(N)=O)c2ccccc2-c2ccccc21` [indecainide] was 0 (inactive).
Regarding `O=C1c2ccccc2C(Cc2ccncc2)(Cc2ccncc2)c2ccccc21`, the phenotypically active is 0 (inactive).
As to `CC1=NN(c2ccc(C(=O)O)cc2)C(=O)/C1=C\c1ccc(-c2cc(C)c(C)cc2[N+](=O)[O-])o1`, the phenotypically active is 0 (inactive).
Same read-out and setting: the value for `CCCC(=O)Nc1ncnc2c1ncn2[C@@H]1O[C@@H]2COP(=O)(O)O[C@H]2[C@H]1OC(=O)CCC` [Dibutyryl-cAMP, sodium salt] was 0 (inactive).
For `CCO[C@@H](Cc1ccc(OCCc2ccc(OS(C)(=O)=O)cc2)cc1)C(=O)O` [Tesaglitazar], the phenotypically active is 0 (inactive).
On the same count and under the same terms, as for `O=c1[nH]cnc2ccccc12`, the figure is 0 (inactive).
Still for that read-out and setting: the value for `S=P(N1CC1)(N1CC1)N1CC1` [thiotepa] was 0 (inactive).
Consider `C[C@](N)(Cc1ccc(O)c(O)c1)C(=O)O` [methyldopa], for which the phenotypically active was 0 (inactive).
Regarding `CC1CCC(C(C)C)C(O)C1` [L-menthol], the phenotypically active was 0 (inactive).
The same measure, in the same setting: as for `CCCCC1=NC2(CCCC2)C(=O)N1Cc1ccc(-c2ccccc2-c2nnn[nH]2)cc1` [irbesartan], the figure is 0 (inactive).
On the same count and under the same terms, as for `CC(=O)Oc1ccccc1C(=O)O` [aspirin], the figure is 0 (inactive).
Still for that read-out and setting: as for `CC(C(=O)O)c1ccc(C(=O)c2cccs2)cc1` (stereo not drawn) [suprofen], the figure is 0 (inactive); as for `FC(F)OC(F)C(F)(F)F` (stereo not drawn) [desflurane], 0 (inactive); as for `CC(C)NCC(O)c1ccc(NS(C)(=O)=O)cc1` (stereo not drawn) [sotalol], 0 (inactive).
Take `COc1ccc(C(C)=O)c(O)c1` [2'-Hydroxy-4'-Methoxyacetophenone]: the phenotypically active is 0 (inactive).
For the compound `CC(=O)[C@H]1CC[C@H]2[C@@H]3CCC4=CC(=O)CC[C@]4(C)[C@H]3CC[C@]12C` [progesterone], the phenotypically active was 0 (inactive).

These data come from the supplement of paper PMC7411054.
